Data reported in ChEMBL document CHEMBL1157539, “Thousands of chemical starting points for antimalarial lead identification” (Nature, 2010).

Columns and labels:
Format in all cases: functional
Plasmodium falciparum [1] = experiment: GSK_TCMDC: Inhibition of Plasmodium falciparum 3D7 in whole red blood cells, using parasite LDH activity as an index of growth. Test compounds present at 2uM
Plasmodium falciparum [2] = experiment: GSK_TCMDC: Inhibition of Plasmodium falciparum Dd2 in whole red blood cells, using parasite LDH activity as an index of growth. Test compounds present at 2uM
HepG2 = experiment: GSK_TCMDC: Percent inhibition of human HepG2 cell line. Test compounds present at 10uM.

Q: For `CCc1ccc(CN2CCC(C(=O)Nc3ccc(-c4nc5ccccc5[nH]4)cc3)CC2)o1`, which Inhibition (Plasmodium falciparum [1]) is on record?
A: 99%

Q: What about the Inhibition (Plasmodium falciparum [2]) of the same compound?
A: 94%

Q: What about the Inhibition (HepG2) of the same compound?
A: 29%

Q: For `CC(C)(C)c1ccc(OC(=O)c2ccc(NC(=O)N[C@@H](Cc3ccc(O)cc3)C(=O)NC3CCN(Cc4ccc(O)cc4)C3)cc2)cc1.O=C(O)C(F)(F)F` (some centres undefined), which Inhibition (Plasmodium falciparum [1]) is on record?
A: 92%

Q: What about the Inhibition (Plasmodium falciparum [2]) of the same compound?
A: 67%

Q: And the Inhibition (HepG2)?
A: 0%

Q: How did the Inhibition (Plasmodium falciparum [1]) turn out when `OC(CNCc1ccccc1OCc1ccccc1)c1cccc(C(F)(F)F)c1` (centres undefined) was run?
A: 99%

Q: What about the Inhibition (Plasmodium falciparum [2]) of the same compound?
A: 99%

Q: And the Inhibition (HepG2)?
A: 12%

Q: What does the source list for `CCC(C)NCc1c(O)ccc2c(CNC(C)CC)c(O)ccc12.Cl` (centres undefined)?
A: Inhibition (Plasmodium falciparum [1]): 100%; Inhibition (Plasmodium falciparum [2]): 31%; Inhibition (HepG2): 14%

Q: Which results are given for `CC(C)(C)NC(=O)COC(=O)c1c2c(nc3ccccc13)C(=Cc1ccc3c(c1)OCO3)CCC2`?
A: Inhibition (Plasmodium falciparum [1]): 90%; Inhibition (Plasmodium falciparum [2]): 82%; Inhibition (HepG2): 7%

Q: For `Cc1ccc2c(c1C)NC(=O)C21NN=C(c2ccccc2)S1` (centres undefined), which Inhibition (Plasmodium falciparum [1]) is on record?
A: 97%

Q: What about the Inhibition (Plasmodium falciparum [2]) of the same compound?
A: 65%

Q: And the Inhibition (HepG2)?
A: 31%

Q: How did the Inhibition (Plasmodium falciparum [1]) turn out when `Cc1ccc(NC(=O)c2cccc(CN3CCCN(Cc4cccc(O)c4)CC3)c2)cc1F.O=C(O)C(F)(F)F` was run?
A: 99%

Q: And the Inhibition (Plasmodium falciparum [2])?
A: 45%

Q: And the Inhibition (HepG2)?
A: 20%

Q: For `Cc1cc(C(F)(F)F)cc(-n2ncc(-c3ccc(C(=O)NCCNCc4ccccc4)cc3)c2N)n1.O=C(O)C(F)(F)F`, which Inhibition (Plasmodium falciparum [1]) is on record?
A: 91%

Q: What about the Inhibition (Plasmodium falciparum [2]) of the same compound?
A: 9%

Q: And the Inhibition (HepG2)?
A: 98%

Q: What does the source list for `N[C@@H](Cc1cc(I)c(Oc2ccc(O)c(C(=O)O)c2)c(I)c1)C(=O)O`?
A: Inhibition (Plasmodium falciparum [1]): 97%; Inhibition (Plasmodium falciparum [2]): 21%; Inhibition (HepG2): 57%

Q: Which results are given for `COc1ccc2oc(=O)c(C#N)c(O)c2c1`?
A: Inhibition (Plasmodium falciparum [1]): 99%; Inhibition (Plasmodium falciparum [2]): 0%; Inhibition (HepG2): 0%

Q: With `S=C(NCCCCCN1CCC(c2c[nH]c3ccccc23)CC1)Nc1cc(Cl)cc(Cl)c1` as the compound, how does the Inhibition (Plasmodium falciparum [1]) read?
A: 100%

Q: And the Inhibition (Plasmodium falciparum [2])?
A: 35%

Q: What about the Inhibition (HepG2) of the same compound?
A: 25%

Q: What does the source list for `COc1cccc2cc(C(=O)N[C@@H](CC(C)C)C(=O)N[C@H](C=NN3CCCC3=O)Cc3ccccc3)oc12`?
A: Inhibition (Plasmodium falciparum [1]): 96%; Inhibition (Plasmodium falciparum [2]): 80%; Inhibition (HepG2): 5%

Q: What does the source list for `CCCCCCN1CCC(NCc2ccc(C(F)(F)F)cc2)CC1.O=C(O)C(F)(F)F`?
A: Inhibition (Plasmodium falciparum [1]): 100%; Inhibition (Plasmodium falciparum [2]): 47%; Inhibition (HepG2): 11%

Q: Which results are given for `CN(CCN1CCCC1)c1nc2cc(-n3cnc4cc(-c5ccc(Cl)cc5)sc4c3=O)ccc2[nH]1.CS(=O)(=O)O`?
A: Inhibition (Plasmodium falciparum [1]): 93%; Inhibition (Plasmodium falciparum [2]): 15%; Inhibition (HepG2): 76%

Q: What does the source list for `N#Cc1ccc2[nH]cc(-c3cn4cc(SC5CCCC5)ccc4n3)c2c1`?
A: Inhibition (Plasmodium falciparum [1]): 92%; Inhibition (Plasmodium falciparum [2]): 21%; Inhibition (HepG2): 1%

Q: With `Cc1cc(S(=O)(=O)N2CCCCC(c3ccc(C(F)(F)F)cc3)=N2)c(Cl)cc1Cl` as the compound, how does the Inhibition (Plasmodium falciparum [1]) read?
A: 97%

Q: And the Inhibition (Plasmodium falciparum [2])?
A: 97%

Q: What about the Inhibition (HepG2) of the same compound?
A: 17%

Q: Which results are given for `Cc1cccc2nc(-c3cccc(-c4cccc(NC(=O)CC5NC(=O)c6ccccc65)c4)c3)[nH]c12` (centres undefined)?
A: Inhibition (Plasmodium falciparum [1]): 92%; Inhibition (Plasmodium falciparum [2]): 49%; Inhibition (HepG2): 8%

Q: Which results are given for `CCNCc1ccc(-c2cc3ncnc(Nc4ccc(OCc5cccc(F)c5)c(Cl)c4)c3s2)[nH]1`?
A: Inhibition (Plasmodium falciparum [1]): 100%; Inhibition (Plasmodium falciparum [2]): 74%; Inhibition (HepG2): 22%

Q: With `CCCCNC(=O)c1cc(CNC2CCCCC2)ccc1-c1cccc(CNCc2ccc(-c3ccccc3)cc2)c1.O=C(O)C(F)(F)F` as the compound, how does the Inhibition (Plasmodium falciparum [1]) read?
A: 100%

Q: And the Inhibition (Plasmodium falciparum [2])?
A: 85%

Q: What about the Inhibition (HepG2) of the same compound?
A: 100%

Q: Which results are given for `Cc1cccc2nc(-c3ccc(-c4ccc(C(=O)NCCN5CCCC5)cc4)cc3)[nH]c12`?
A: Inhibition (Plasmodium falciparum [1]): 100%; Inhibition (Plasmodium falciparum [2]): 77%; Inhibition (HepG2): 25%

Q: How did the Inhibition (Plasmodium falciparum [1]) turn out when `NS(=O)(=O)c1cccc(-c2ccc3ncc(N4CCOCC4)nc3c2)c1` was run?
A: 96%

Q: And the Inhibition (Plasmodium falciparum [2])?
A: 74%

Q: And the Inhibition (HepG2)?
A: 17%

Q: What does the source list for `Cn1nccc1C(=O)NCCNCc1ccc(-c2ccc(-c3nc4ccccc4[nH]3)s2)cc1.O=C(O)C(F)(F)F`?
A: Inhibition (Plasmodium falciparum [1]): 100%; Inhibition (Plasmodium falciparum [2]): 97%; Inhibition (HepG2): 23%

Q: For `Cc1cc(OCC2CCCO2)c2cc(NC(=O)C(=O)Nc3ccc4nc(C)cc(OCC5CCCO5)c4c3)ccc2n1` (centres undefined), which Inhibition (Plasmodium falciparum [1]) is on record?
A: 96%

Q: And the Inhibition (Plasmodium falciparum [2])?
A: 32%

Q: And the Inhibition (HepG2)?
A: 7%

Q: With `COc1cccc(COCC(O)CN(CCc2ccccn2)C(=O)c2ccccc2F)c1` (centres undefined) as the compound, how does the Inhibition (Plasmodium falciparum [1]) read?
A: 97%

Q: And the Inhibition (Plasmodium falciparum [2])?
A: 30%

Q: What about the Inhibition (HepG2) of the same compound?
A: 61%

Q: Which results are given for `Cc1ccc(C(=O)Nc2ccc(F)c(F)c2F)cc1S(=O)(=O)N1CCCCC1`?
A: Inhibition (Plasmodium falciparum [1]): 92%; Inhibition (Plasmodium falciparum [2]): 69%; Inhibition (HepG2): 3%

Q: With `O=C(Nc1ccccc1C(F)(F)F)Nc1nn(Cc2c(F)cccc2Cl)cc1Br` as the compound, how does the Inhibition (Plasmodium falciparum [1]) read?
A: 100%

Q: And the Inhibition (Plasmodium falciparum [2])?
A: 86%

Q: And the Inhibition (HepG2)?
A: 0%

Q: What does the source list for `CCOC(=O)N1CCN(CCCCNc2c3ccc(Cl)cc3nc3ccc(OC)cc23)CC1.Cl`?
A: Inhibition (Plasmodium falciparum [1]): 100%; Inhibition (Plasmodium falciparum [2]): 98%; Inhibition (HepG2): 25%

Q: For `COc1ccc2nccc([C@@H](O)CN3CCC(NC(=O)c4ccc(-c5ccccc5)s4)CC3)c2c1`, which Inhibition (Plasmodium falciparum [1]) is on record?
A: 100%

Q: What about the Inhibition (Plasmodium falciparum [2]) of the same compound?
A: 81%

Q: And the Inhibition (HepG2)?
A: 10%
